Results published in PubChem BioAssay (NCI).
About 83,000 compounds went through this panel and 20% of them were active in at least one assay; those are over-represented in the sample as a whole.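 Negative percent growth values reflect cell death: -40 means 40% of the cells present at the start died, and -100 means all died.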 Active and inactive are the calls of the source. Rule for the calls: active = growth percent below 10; inactive = the rest.

Key:
Assay in all cases: NCI-60 one-dose screen, 48 h (100 = growth as untreated, 0 = no growth, -100 = all killed)
Settings in all cases: 10 µM unless noted
[1] = tested on: SR leukemia
[2] = tested on: RPMI-8226 leukemia
[3] = tested on: OVCAR-8 ovarian
[4] = tested on: OVCAR-5 ovarian
[5] = tested on: OVCAR-4 ovarian
[6] = tested on: SK-OV-3 ovarian
[7] = tested on: IGROV1 ovarian
[8] = tested on: HS 578T breast
[9] = tested on: NCI/ADR-RES ovarian
[10] = tested on: T-47D breast
[11] = tested on: BT-549 breast
[12] = tested on: MDA-MB-435 melanoma
[13] = tested on: SW-620 colon
[14] = tested on: MCF7 breast
[15] = tested on: HCT-116 colon
[16] = tested on: HCC-2998 colon
[17] = tested on: KM12 colon
[18] = tested on: OVCAR-3 ovarian

Measured: growth

COc1cc(NC(C)CCCN2C(=O)c3ccccc3C2=O)c2ncccc2c1OC (stereo unspecified)
inactive: [1] 35.4% | [2] 55.5% | [3] 85.5% | [4] 99.1% | [5] 50.8% | [6] 92.5% | [7] 63.6% | [8] 95.7% | [9] 90.6% | [10] 66.8% | [11] 91.2% | [12] 92.1% | [13] 84.7% | [14] 41.8% | [15] 84.5% | [16] 124% | [17] 80.2%

Nc1nc(Cl)cc(NCc2ccc(CNc3cc(Cl)nc(N)n3)cc2)n1
active: [7] -31%
inactive: [1] 139% | [2] 103% | [3] 89.6% | [4] 82.5% | [5] 59.7% | [6] 92.5% | [8] 100% | [9] 103% | [10] 69.2% | [11] 72.6% | [12] 106% | [13] 87.4% | [14] 103% | [15] 83.3% | [16] 101% | [17] 99%

Cc1cn(C2CC(N=[N+]=[N-])C(COP(=O)(O)OP(=O)(O)OP(=O)(O)O)O2)c(=O)[nH]c1=O (stereo unspecified)
inactive: [1] 24.3% | [2] 60.7% | [3] 120% | [4] 93% | [5] 108% | [6] 104% | [7] 75.5% | [8] 133% | [9] 111% | [10] 111% | [11] 115% | [12] 107% | [13] 109% | [14] 104% | [15] 94.1% | [16] 97.6% | [17] 108%

Cc1cc2c(cc1C)N(C(=O)CCl)CCN2C(=O)CCl
active: [1] -13.6% | [2] -41.9% | [3] -4.44% | [4] -74.4% | [5] -72% | [7] -61.8% | [18] -95.8% | [9] -49.7% | [10] -34.5% | [12] -26.9% | [13] -78.2% | [14] -47.6% | [15] -34% | [16] -97.9% | [17] -85.2%
inactive: [6] 53%

O=C(Nc1ccc(-n2ccc3c(NC(=O)c4ccccc4)nccc32)cc1)Nc1ccc(Cl)c(Cl)c1
active: [1] -30.3% | [2] -49.6% | [3] -45% | [5] -4.39% | [7] 4.31% | [18] -79.6% | [9] -34.4% | [12] -58.9% | [13] -64.6% | [14] -91.9% | [15] -94.5% | [16] -57.6% | [17] -49.1%
inactive: [4] 50% | [6] 59.7% | [10] 20.7% | [11] 40.3%

N#Cc1c(N)nc2c(c1N)C(c1ccc(Cl)cc1)C1=C(CCCC1=O)N2c1sc2c(c1C#N)CCCC2 (stereo unspecified)
inactive: [1] 41.8% | [2] 75.5% | [3] 84.4% | [4] 74.8% | [5] 89.9% | [6] 89.1% | [7] 89.6% | [8] 86.7% | [9] 81.1% | [10] 96.8% | [11] 96.1% | [12] 112% | [13] 107% | [14] 99.7% | [15] 70.8% | [16] 90.3% | [17] 89.7%

CCOC(=O)c1cnc2c(OC)ccc(OC)c2c1Cl
inactive: [1] 115% | [2] 100% | [3] 101% | [4] 109% | [5] 113% | [6] 100% | [7] 117% | [18] 108% | [9] 110% | [10] 116% | [12] 104% | [13] 107% | [14] 108% | [15] 108% | [16] 117% | [17] 101%

O=C1OC(=O)C2C3CC(c4ccccc43)C12 (stereo unspecified)
inactive: [1] 104% | [2] 99.7% | [3] 92.4% | [4] 85.5% | [5] 112% | [6] 95.8% | [7] 109% | [18] 125% | [9] 112% | [10] 103% | [12] 104% | [13] 101% | [14] 97.7% | [15] 89.2% | [16] 106% | [17] 105%

CCNc1cc(S(=O)(=O)O)ccc1C
inactive: [1] 113% | [2] 98% | [3] 97.3% | [4] 106% | [5] 110% | [6] 92.4% | [7] 106% | [18] 116% | [9] 102% | [10] 90% | [12] 107% | [13] 104% | [14] 98.6% | [15] 98.3% | [16] 103% | [17] 107%

Cc1cc2nc(-c3c(N)ncc(C#N)c3-c3ccc(Cl)cc3)[nH]c2cc1C
inactive: [1] 49.4% | [2] 56% | [3] 38.4% | [4] 83.2% | [5] 56.1% | [6] 75.9% | [7] 46% | [18] 21.8% | [9] 53.9% | [10] 68.8% | [12] 58% | [13] 76.6% | [14] 58.5% | [15] 34.8% | [16] 65.4% | [17] 52.9%

CN1CCN(Cn2nc(-c3cc(F)c(Cl)cc3Cl)n(/N=C/c3ccc(N(C)C)cc3)c2=S)CC1
active: [12] -7.65%
inactive: [1] 43.8% | [2] 80.9% | [3] 90.8% | [4] 106% | [5] 106% | [6] 77.4% | [7] 57.8% | [8] 63.5% | [9] 65.9% | [10] 93.7% | [11] 67.1% | [13] 70.5% | [14] 112% | [15] 82.1% | [16] 98% | [17] 88.8%

Cc1cccc[n+]1CCC[n+]1ccccc1C
inactive: [1] 96.2% | [2] 98.8% | [3] 105% | [4] 109% | [5] 110% | [6] 76.1% | [7] 107% | [18] 112% | [9] 106% | [10] 85.6% | [12] 102% | [13] 107% | [14] 96.5% | [15] 86.1% | [16] 107% | [17] 100%

CCOC(=O)C1CN(Cc2ccccc2)C(=O)C1=O (stereo unspecified)
inactive: [1] 27% | [2] 95.6% | [3] 107% | [4] 95.2% | [5] 91.9% | [6] 107% | [7] 109% | [18] 105% | [9] 109% | [10] 104% | [12] 98.6% | [13] 95% | [14] 100% | [15] 92.9% | [16] 118% | [17] 108%

COc1cc(-c2nc3ccccc3s2)ccc1OCc1nc2n(n1)S(=O)(=O)c1ccccc1N2c1ccccc1
inactive: [1] 23.7% | [2] 88.9% | [3] 103% | [4] 104% | [5] 102% | [6] 110% | [7] 56.1% | [8] 97% | [9] 107% | [10] 101% | [11] 104% | [12] 107% | [13] 102% | [14] 105% | [15] 99.5% | [16] 129% | [17] 101%

COc1ccc(OC)c(NCC(=O)n2nc(/C=C\c3ccc(O)c(OC)c3)cc2/C=C\c2ccc(O)c(OC)c2)c1
inactive: [4] 25.3% | [5] 39.2% | [7] 11.6% | [18] 12% | [9] 20.4% | [10] 15.5% | [11] 17.1% | [16] 18% | [17] 11.1%
active: [1] 0.623% | [2] -8.66% | [3] 7.25% | [6] -3.5% | [12] 5.88% | [13] 9.13%

CC/C(=C(\CC)c1ccc(OCCN(CC)CC)cc1)c1ccc(OCCN(CC)CC)cc1
inactive: [2] 18.3% | [3] 53.3% | [4] 38.7% | [5] 38.1% | [6] 64.2% | [7] 59.9% | [18] 45.5% | [9] 57.6% | [10] 12.3% | [12] 15.4% | [14] 30.1% | [15] 16.7% | [16] 63.2% | [17] 33.5%
active: [1] -8.6% | [13] 9.59%

CC(=O)Nc1ccc([I+]c2ccc([N+](=O)[O-])cc2)cc1
inactive: [1] 87.7% | [2] 92.7% | [3] 95% | [4] 116% | [5] 90% | [6] 94.4% | [7] 80.8% | [18] 94.9% | [9] 113% | [10] 68.1% | [12] 109% | [13] 95.1% | [14] 94.8% | [15] 81% | [16] 106% | [17] 104%

COc1ccc(C2=NN(C(=O)COc3ccc(Cl)cc3)C(O)(c3cc(F)c(Cl)cc3Cl)C2)cc1OC (stereo unspecified)
inactive: [4] 82.8% | [5] 21.8% | [6] 93.6% | [8] 22% | [9] 19.9% | [16] 78.4% | [17] 60.4%
active: [1] -35.1% | [2] -74.8% | [3] 5.4% | [7] -50.6% | [10] -51.1% | [11] -76% | [12] 8.66% | [13] -84.8% | [14] 7.79% | [15] -69.1%

O=C(Nc1ccc(-n2ccc3c(NC(=O)c4ccccc4)ncnc32)cc1)c1cccc(C(F)(F)F)c1
inactive: [2] 20.1% | [3] 40.9% | [4] 62.3% | [5] 97.1% | [6] 61.2% | [7] 43.1% | [18] 54.4% | [9] 50.7% | [10] 57.8% | [12] 38.3% | [13] 29.1% | [14] 36.4% | [15] 22.3% | [16] 59.8% | [17] 30%
active: [1] 2.8%
